GPR151 activ – activates the human receptor GPR151; PathHunter beta-arrestin GPR151 cells, luminescence; activation, % at 11.2 µM; Q8TDV0; 650,000 compounds, 1% hits; in the data active = activation above about 4.9%;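 also: 0% = median of compound wells and 100% = cells with positive control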
FBW7 activator – activators of human E3 ligase FBW7 | AlphaScreen FBW7–phospho-cyclin E peptide binding, activator screen | 650,000 compounds, 0.13% hits | AID 1259310 | Q969H0 | normalized activity (activation), % at 26.1 µM; in the data active = normalized activity above about 1.9%;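 also: purified mutant Fbw7 with reduced substrate affinity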
Target sequence (Q969H0 whole entry, looked up): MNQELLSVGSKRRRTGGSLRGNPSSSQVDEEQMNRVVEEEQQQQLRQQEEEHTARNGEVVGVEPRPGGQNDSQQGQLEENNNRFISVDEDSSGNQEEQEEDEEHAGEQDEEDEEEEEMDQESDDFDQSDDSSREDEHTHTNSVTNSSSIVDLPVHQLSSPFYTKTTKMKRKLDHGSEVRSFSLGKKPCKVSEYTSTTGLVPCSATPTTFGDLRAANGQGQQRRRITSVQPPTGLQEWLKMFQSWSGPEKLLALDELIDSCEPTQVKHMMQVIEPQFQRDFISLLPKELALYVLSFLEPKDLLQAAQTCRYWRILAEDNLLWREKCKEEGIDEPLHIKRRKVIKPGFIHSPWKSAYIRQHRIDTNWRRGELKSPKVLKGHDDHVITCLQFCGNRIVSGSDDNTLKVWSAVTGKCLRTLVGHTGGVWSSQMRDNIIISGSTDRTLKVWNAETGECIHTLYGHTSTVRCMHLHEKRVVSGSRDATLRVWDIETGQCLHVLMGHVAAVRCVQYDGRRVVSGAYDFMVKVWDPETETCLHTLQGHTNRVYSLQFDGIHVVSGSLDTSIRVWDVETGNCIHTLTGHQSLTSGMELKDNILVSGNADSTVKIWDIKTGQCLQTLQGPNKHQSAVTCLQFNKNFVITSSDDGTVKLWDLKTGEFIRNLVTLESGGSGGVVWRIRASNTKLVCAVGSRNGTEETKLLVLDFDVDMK
TEAD-YAP block – TEAD-YAP interaction inhibition; inhibition, % at 9.12 µM; HEK-TIYL cells, TEAD-Gal4/YAP UAS-luciferase luminescence; 640,000 compounds, 1.4% hits; in the data active = inhibition above about 32%;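 also: 0% = median of test compound wells and 100% = reference inhibitor wells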
MITF primary – inhibitors of human MITF; O75030; AlphaScreen MITF homodimerization, bead proximity signal; inhibition, % at 2.6 µM; 650,000 compounds, 0.91% hits; AID 1259374; in the data active = inhibition above about 50%;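 also: 0% = vehicle wells with protein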
GPR151 conf act – confirmation of human GPR151 activators. 6,700 tested, under 10 active. shares compounds with GPR151 activ. GPR151 PathHunter beta-arrestin cells, luminescence, 90 min; % of EA-reagent control over plate median. activation, % at 11.2 µM;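 active = mean percent activation across replicates above the confirmation screen cutoff of 4.91%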
GPR119 ag – activates human GPR119 in a GPR151 counter-screen; shares compounds with GPR151 activ; activation, % at 11.2 µM; GPR119 PathHunter beta-arrestin cells, luminescence, 90 min; 0 = compound-well median, 100 = enzyme-acceptor control; AID 1508611; 6,700 compounds, 0.3% hits;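 active = mean percent activation in the counterscreen above 29.09%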;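 also: counterscreen on off-target GPR119 to flag nonselective hits from the GPR151 activator screen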
Starred values were filed as active, the others as inactive; x = not tested or not shown. In the library only some 3.5% were active in any assay of this set; here they are far more common.

SMILES	GPR151 activ	FBW7 activator	TEAD-YAP block	MITF primary	GPR151 conf act	GPR119 ag
Cc1nnc(SCC(=O)N2c3cc(C)c(C)cc3-c3c(ssc3=S)C2(C)C)s1	0	0	3	17	x	x
CCCCCCCCCCCCC/C=C/[C@@H](O)[C@H](COP(=O)(O)O)NC(=O)CCCCCCC	5.2*	x	x	-7	0	-11
CC(=O)OC1c2ccccc2NC(c2ccccc2)C1(C)C (stereo not given)	1	0	-6	-6	x	x
Cc1ccc(Nc2ncnc3sc4c(c23)CCCC4)cc1	20*	0	5	17	1	-2
CCOc1ccc(CN2CCN(Cc3cnc(N(C)C)s3)CC2CCO)cc1 (stereo not given)	5.7*	0	-6	-5	0	0
COc1ccc(OC)c(S(=O)(=O)c2cc(OC)ccc2OC)c1	0	0	-1	5	x	x
COc1ccc(CN(C)CC(=O)Nc2ccc(C(N)=O)cc2)c(OC)c1OC	5.0*	0	1	-5	1	12
COc1ccc(C(=O)NC(C)(C)CC(C)(C)C)cc1[N+](=O)[O-]	6.6*	0	-10	11	0	0
O=C1N/C(=C/c2ccco2)C(=O)N1c1cccc(Cl)c1	5.2*	0	-11	-2	-1	1
N#Cc1ccc(CSc2nnc(-c3cccc(S(=O)(=O)N4CCCCC4)c3)o2)cc1	8.7*	0	-3	0	1	-7
CCCS(=O)(=O)N1CCN(Cc2ccccc2[N+](=O)[O-])CC1	1	0	-10	41	x	x
CC(=O)Nc1ccc(N(C)S(C)(=O)=O)cc1	9.3*	0	-2	-6	0	-6
Cc1cc2c(c(=O)n1Cc1cccs1)C(c1cccs1)C(C#N)=C(N)O2 (stereo not given)	-1	0	6	13	x	x
CCc1cc(OCCN2CCNCC2)ccc1Cl	2	0	-3	29	x	x
CCCc1ccc(OCCCC(=O)Nc2nnc(COC)s2)cc1	6.9*	0	-5	5	0	-4
Cc1ccc(Cn2ccccc2=NC(=O)c2cccc(S(=O)(=O)N3CCCCC3)c2)cc1	-1	0	3	3	x	x
CC(Oc1ccc(Br)cc1)C(=O)Nc1ccc(C(N)=O)cc1 (stereo not given)	5.7*	0	8	-7	0	-2
COc1ccc2nc(C)[nH]c2c1	5.2*	0	5	-9	-1	-6
COCCNC(=O)c1cccc(OC2CCN(Cc3cnc(SC)nc3)CC2)c1	7.9*	0	3	12	0	2
CCOc1cc(/C=N/NC(=O)Cn2nnc(-c3ccccc3)n2)ccc1O	1	0	16	7	x	x
CCOC(=O)CSc1nc2c(sc(=S)n2Cc2ccccc2)c(=O)n1-c1cccc(Cl)c1	0	0	10	3	x	x
COc1ccc(OC)c(/C=C2\NC(=O)N(Cc3ccc(Cl)cc3)C2=O)c1	7.9*	1	6	8	0	-5
CC(C)(C)CN1CCN(Cc2ccc3cccc(F)c3n2)CC1CCO (stereo not given)	7.2*	0	-5	0	1	3
CC1CCN(Cc2nnnn2CCCC(=O)NC(C)c2nccs2)CC1 (stereo not given)	1	0	-5	4	x	x
O=C(Nc1onc2c1CCCC2)c1ccc(F)cc1	-6	0	-1	-6	x	x
SMILES	GPR151 activ	FBW7 activator	TEAD-YAP block	MITF primary	GPR151 conf act	GPR119 ag
N#CC1(C#N)CC(C=O)=C(N)C1(C#N)CC(=O)C12CC3CC(CC(C3)C1)C2 (stereo not given)	14*	0	6	4	1	7
S=C(NCCN1CCOCC1)Nc1cccc2ccccc12	5.3*	0	-3	2	0	-10
COc1ccc(CCNc2cc(-c3ccc(N4CCN(C)CC4)cc3)ncn2)cc1	6.9*	0	-16	14	0	1
CCOc1ccc(CC(=O)N[C@H](C)Cn2nnc3ccccc32)cc1	0	0	6	3	x	x
COCCn1c(-c2ccccc2)cnc1N	1	-1	-5	-3	x	x
Cn1nc(-c2ccc(Cl)cc2)nc2c(=O)n(C)c(=O)nc1-2	-8	0	-48	14	x	x
CCOc1ccc(NC(=O)COc2cccc3ccc(N4CCCC4)nc23)cc1	-1	0	-9	-5	x	x
COc1cc(/C=C2/C(=O)N(c3ccc(I)cc3)N=C2C)ccc1O	5.4*	0	2	7	-1	2
CCOc1cc(/C=N/NC(=O)CNc2n[nH]c(=O)[nH]c2=O)ccc1O	0	0	7	10	x	x
CC(=O)N(/N=C1\Sc2ccccc2C1=O)c1ccc(Br)cc1	0	0	-12	27	x	x
O=C(Cn1cnc2ccccc2c1=O)NCCC(=O)N1CCN(Cc2ccc3c(c2)OCO3)CC1	5.4*	0	6	-31	0	16
O=C(Cc1ccc(F)cc1)NCCc1ccc(F)cc1	0	0	-11	-7	x	x
COc1ccc(CN2CCN(C(=O)c3cccs3)CC2)cc1OC	-2	0	1	37	x	x
Cc1ccc(CNC(=O)CCc2ccc(S(=O)(=O)NCC(C)C)cc2)cc1	0	0	-2	-14	x	x
COc1ccccc1CNS(=O)(=O)c1ccc(F)cc1	1	0	14	7	x	x
CCOC(=O)C1CCN(CCC(=O)Nc2ccc(Br)c(C)c2)CC1	10*	2	-9	9	0	-8
NS(=O)(=O)c1ccc(N/N=C/c2ccccc2Br)c([N+](=O)[O-])c1	2	0	11	9	x	x
CC(=O)Nc1ccc(CN2CCN(c3ccccn3)CC2)cc1	0	0	-2	12	x	x
Nc1c(C(=O)NCc2ccccc2)sc2nc3c(c(-c4cccs4)c12)CCCCC3	0	1	1	14	x	x
CCCCN1C(=O)C(=O)C2=C(c3ccc(Cl)cc3)OC3(O)c4ccccc4C(O)(O)C213 (stereo not given)	-2	0	10	9	x	x
O=C(N=Nc1c(O)[nH]c2c(I)cccc12)c1ccncc1	2	0	4	9	x	x
CC(C)Oc1ccc(C2CC(=O)NC(=O)C2)cc1	6.7*	1	0	24	0	13
COc1ccc(OC)c(C2NC(C(=O)O)C3C(=O)N(c4cccc(C(=O)O)c4)C(=O)C23)c1 (stereo not given)	5.0*	0	4	-3	0	1
Cc1cnc(N2CCc3ccccc3C2)nc1NCCOc1ccccc1	-1	0	3	-6	x	x
CCCC12CN3CC(C)(CN(C1)C3c1c(C)[nH]c3ccccc13)C2=O (stereo not given)	0	0	-11	-17	x	x

Screens from PubChem BioAssay.
